Data on 1 sequence can be found in publication PMC7862700, “An all-to-all approach to the identification of sequence-specific readers for epigenetic DNA modifications on cytosine”.

Common to all, as to assay: DAPPL (digital affinity profiling via proximity ligation, sequencing); 10 mM Tris-HCl pH 7.5, 50 mM NaCl, 1 mM DTT, 4% glycerol, room temperature, 30 min; GST-TFs on glutathione beads, 16-mer random dsDNA library, 0.1% formaldehyde crosslink after washing; high values mean tight binding
In one assay the target is T1, FLI1 (Homo sapiens, UniProt Q01543 1-452).
T1 sequence: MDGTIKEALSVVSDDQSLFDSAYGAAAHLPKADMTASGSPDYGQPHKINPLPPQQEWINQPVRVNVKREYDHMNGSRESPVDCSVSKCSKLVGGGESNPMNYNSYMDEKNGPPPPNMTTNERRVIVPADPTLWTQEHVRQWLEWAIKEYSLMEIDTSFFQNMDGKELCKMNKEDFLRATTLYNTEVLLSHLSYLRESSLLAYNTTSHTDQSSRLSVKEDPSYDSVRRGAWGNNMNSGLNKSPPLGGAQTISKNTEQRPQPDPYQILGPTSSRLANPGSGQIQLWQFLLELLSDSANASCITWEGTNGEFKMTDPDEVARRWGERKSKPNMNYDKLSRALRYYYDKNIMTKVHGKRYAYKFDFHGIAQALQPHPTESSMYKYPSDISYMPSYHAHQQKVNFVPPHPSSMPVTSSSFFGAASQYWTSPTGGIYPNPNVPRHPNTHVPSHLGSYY
The conditions noted are these: protein: recombinant; tags: N-terminal GST; dsDNA, one strand shown. The essentials: (§1)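 Sequencing on an Illumina NextSeq500 followed washing, crosslinking with 0.1% formaldehyde, proximity ligation (BsaI/T4 ligase, 1 h, 37 °C) and PCR amplification of pools that had been incubated for 30 min at room temperature with 200 nmole of a random double-stranded 16-mer DNA library in Tris/NaCl/DTT/glycerol buffer. Each pool held DNA-barcoded human transcription factors, expressed in yeast as GST fusions and captured on glutathione beads, plus a tag-only sample. Binding signal is a hexamer's read frequency for a factor divided by its frequency in the tag-only sample.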

Another assay concerns the target T2, ELK1 (Homo sapiens, UniProt P19419 1-428).
T2 sequence: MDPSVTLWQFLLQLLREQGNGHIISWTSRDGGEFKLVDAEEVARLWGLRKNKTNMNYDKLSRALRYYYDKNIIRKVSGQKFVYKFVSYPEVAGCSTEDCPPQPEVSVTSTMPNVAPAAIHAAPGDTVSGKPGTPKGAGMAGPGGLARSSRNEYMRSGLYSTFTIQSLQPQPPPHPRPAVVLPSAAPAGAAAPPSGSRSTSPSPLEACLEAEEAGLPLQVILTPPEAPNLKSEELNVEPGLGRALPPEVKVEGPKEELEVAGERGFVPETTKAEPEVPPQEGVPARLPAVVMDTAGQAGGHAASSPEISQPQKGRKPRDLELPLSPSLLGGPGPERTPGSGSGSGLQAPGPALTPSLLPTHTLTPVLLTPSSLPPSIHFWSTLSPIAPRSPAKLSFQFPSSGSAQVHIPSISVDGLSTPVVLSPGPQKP
The conditions noted are these: protein: recombinant; tags: N-terminal GST; dsDNA, one strand shown. In outline:
as §1

A further assay concerns the target T3, GABPA (Homo sapiens, UniProt Q06546 1-454).
T3 sequence: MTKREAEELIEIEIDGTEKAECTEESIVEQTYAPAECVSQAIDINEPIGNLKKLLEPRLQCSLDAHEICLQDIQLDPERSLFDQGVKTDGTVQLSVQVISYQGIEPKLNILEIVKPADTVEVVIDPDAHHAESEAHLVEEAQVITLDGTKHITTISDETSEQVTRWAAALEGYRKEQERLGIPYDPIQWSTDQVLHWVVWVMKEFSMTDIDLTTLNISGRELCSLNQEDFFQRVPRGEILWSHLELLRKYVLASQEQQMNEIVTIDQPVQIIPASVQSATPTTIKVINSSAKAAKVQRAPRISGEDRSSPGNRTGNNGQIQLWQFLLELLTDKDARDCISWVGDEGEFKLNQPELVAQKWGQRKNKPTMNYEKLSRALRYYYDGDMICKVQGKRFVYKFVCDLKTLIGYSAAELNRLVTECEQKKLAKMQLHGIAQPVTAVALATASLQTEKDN
The conditions noted are these: protein: recombinant; tags: N-terminal GST; dsDNA, one strand shown. In outline: as §1

For another assay, the target named is T4, ERG (Homo sapiens, UniProt P11308 1-479).
T4 sequence: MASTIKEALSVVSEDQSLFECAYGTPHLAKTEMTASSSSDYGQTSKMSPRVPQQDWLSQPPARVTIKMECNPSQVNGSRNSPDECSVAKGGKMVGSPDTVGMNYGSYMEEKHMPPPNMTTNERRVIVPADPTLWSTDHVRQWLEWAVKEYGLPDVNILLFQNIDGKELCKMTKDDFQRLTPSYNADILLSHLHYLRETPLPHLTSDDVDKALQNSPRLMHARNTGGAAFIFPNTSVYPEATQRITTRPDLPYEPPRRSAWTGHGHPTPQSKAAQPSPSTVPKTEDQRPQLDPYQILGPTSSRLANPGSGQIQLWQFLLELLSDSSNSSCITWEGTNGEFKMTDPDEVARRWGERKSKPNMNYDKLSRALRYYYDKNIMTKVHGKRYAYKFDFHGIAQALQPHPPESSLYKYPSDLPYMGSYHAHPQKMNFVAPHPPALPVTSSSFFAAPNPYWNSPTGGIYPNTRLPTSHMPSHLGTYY
The conditions noted are these: protein: recombinant; tags: N-terminal GST; dsDNA, one strand shown. The essentials:
as §1

The target of the next assay is ELF1 (Homo sapiens, UniProt P32519 1-619). The conditions noted are these: protein: recombinant; tags: N-terminal GST; dsDNA, one strand shown. The essentials: as §1
Sequence of ELF1 (P32519 whole entry): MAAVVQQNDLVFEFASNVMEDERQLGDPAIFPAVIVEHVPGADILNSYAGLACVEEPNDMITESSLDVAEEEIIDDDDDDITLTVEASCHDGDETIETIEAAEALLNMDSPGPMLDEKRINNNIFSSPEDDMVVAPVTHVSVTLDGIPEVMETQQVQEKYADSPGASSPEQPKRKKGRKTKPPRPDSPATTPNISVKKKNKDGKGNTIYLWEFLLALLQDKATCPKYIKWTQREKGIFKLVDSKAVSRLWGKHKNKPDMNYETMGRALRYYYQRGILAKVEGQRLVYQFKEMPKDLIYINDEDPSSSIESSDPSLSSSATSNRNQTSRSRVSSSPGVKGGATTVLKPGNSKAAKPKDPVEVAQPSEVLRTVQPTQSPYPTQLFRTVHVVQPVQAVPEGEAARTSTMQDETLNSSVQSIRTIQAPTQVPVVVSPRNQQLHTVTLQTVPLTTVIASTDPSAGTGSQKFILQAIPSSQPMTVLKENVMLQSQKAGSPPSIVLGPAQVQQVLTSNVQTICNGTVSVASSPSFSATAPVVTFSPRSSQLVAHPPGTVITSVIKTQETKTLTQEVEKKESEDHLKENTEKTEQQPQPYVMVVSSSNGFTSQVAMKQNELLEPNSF
The next assay has as its target T5, EHF (Homo sapiens, UniProt Q9NZC4 1-300).
T5 sequence: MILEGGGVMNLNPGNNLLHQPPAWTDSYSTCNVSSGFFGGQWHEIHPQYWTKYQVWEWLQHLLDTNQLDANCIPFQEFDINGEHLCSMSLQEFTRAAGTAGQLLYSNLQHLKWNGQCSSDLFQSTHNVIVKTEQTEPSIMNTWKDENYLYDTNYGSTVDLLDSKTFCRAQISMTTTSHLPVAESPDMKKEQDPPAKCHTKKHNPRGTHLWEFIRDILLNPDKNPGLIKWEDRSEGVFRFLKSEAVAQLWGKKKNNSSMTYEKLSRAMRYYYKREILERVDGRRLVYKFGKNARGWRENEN
Particulars: protein: recombinant; tags: N-terminal GST; dsDNA, one strand shown. In outline: as §1

Another assay deals with SPI1 (Homo sapiens, UniProt P17947 1-270). The conditions noted are these: protein: recombinant; tags: N-terminal GST; dsDNA, one strand shown. The essentials: as §1
The next assay deals with SPIB (Homo sapiens, UniProt Q01892 1-262). Particulars: protein: recombinant; tags: N-terminal GST; dsDNA, one strand shown. In outline: as §1
Sequence of SPIB (Q01892 whole entry): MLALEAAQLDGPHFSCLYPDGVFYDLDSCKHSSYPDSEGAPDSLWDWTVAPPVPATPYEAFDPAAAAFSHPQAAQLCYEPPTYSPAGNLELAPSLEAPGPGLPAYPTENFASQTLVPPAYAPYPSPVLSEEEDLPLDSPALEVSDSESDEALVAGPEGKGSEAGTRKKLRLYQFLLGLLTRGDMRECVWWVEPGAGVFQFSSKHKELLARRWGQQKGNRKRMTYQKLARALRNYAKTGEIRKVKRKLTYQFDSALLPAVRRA
A further assay addresses T6, ELK3 (Homo sapiens, UniProt P41970 1-407).
T6 sequence: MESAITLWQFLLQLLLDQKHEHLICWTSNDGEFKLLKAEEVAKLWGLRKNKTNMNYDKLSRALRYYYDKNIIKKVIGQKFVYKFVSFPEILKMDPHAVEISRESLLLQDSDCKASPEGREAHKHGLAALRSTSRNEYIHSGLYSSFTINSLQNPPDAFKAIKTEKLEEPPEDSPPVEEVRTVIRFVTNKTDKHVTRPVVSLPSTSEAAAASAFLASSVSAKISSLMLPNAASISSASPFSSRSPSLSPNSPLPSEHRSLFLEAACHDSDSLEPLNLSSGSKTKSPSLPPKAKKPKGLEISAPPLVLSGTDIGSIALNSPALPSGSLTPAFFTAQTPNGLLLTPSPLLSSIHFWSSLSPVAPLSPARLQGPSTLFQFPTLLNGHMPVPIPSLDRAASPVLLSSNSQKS
Particulars: protein: recombinant; tags: N-terminal GST; dsDNA, one strand shown. The essentials: as §1

Another assay has as its target T7, FEV (Homo sapiens, UniProt Q99581 1-238).
T7 sequence: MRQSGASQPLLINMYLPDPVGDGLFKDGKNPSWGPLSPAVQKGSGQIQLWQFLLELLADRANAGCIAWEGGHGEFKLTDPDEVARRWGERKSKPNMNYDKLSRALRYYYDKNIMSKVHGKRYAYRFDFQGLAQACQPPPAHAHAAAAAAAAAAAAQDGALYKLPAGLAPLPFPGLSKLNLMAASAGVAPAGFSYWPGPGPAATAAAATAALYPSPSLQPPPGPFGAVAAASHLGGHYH
Particulars: protein: recombinant; tags: N-terminal GST; dsDNA, one strand shown. The essentials: as §1

In another assay the target is ETV5 (Homo sapiens, UniProt P41161 1-510). The conditions noted are these: protein: recombinant; tags: N-terminal GST; dsDNA, one strand shown. The essentials:
as §1

Another assay concerns the target HSF1 (Homo sapiens, UniProt Q00613 1-529). The conditions noted are these: protein: recombinant; tags: N-terminal GST; chain copies: 3; dsDNA, one strand shown. In outline:
as §1

A further assay deals with T8, SPIC (Homo sapiens, UniProt Q8N5J4 1-248).
T8 sequence: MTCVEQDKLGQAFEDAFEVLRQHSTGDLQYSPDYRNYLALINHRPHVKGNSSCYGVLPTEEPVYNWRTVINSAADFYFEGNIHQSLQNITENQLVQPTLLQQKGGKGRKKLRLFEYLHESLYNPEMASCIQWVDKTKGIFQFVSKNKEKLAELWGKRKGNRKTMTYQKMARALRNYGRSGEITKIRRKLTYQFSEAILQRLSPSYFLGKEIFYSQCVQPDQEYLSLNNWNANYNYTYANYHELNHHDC
The conditions noted are these: protein: recombinant; tags: N-terminal GST; dsDNA, one strand shown. The essentials:
as §1

The next assay concerns the target ELF4 (Homo sapiens, UniProt Q99607 1-663). Particulars: protein: recombinant; tags: N-terminal GST; dsDNA, one strand shown. In outline: as §1
For another assay, the target named is T9, ELK4 (Homo sapiens, UniProt P28324-2 1-405).
T9 sequence: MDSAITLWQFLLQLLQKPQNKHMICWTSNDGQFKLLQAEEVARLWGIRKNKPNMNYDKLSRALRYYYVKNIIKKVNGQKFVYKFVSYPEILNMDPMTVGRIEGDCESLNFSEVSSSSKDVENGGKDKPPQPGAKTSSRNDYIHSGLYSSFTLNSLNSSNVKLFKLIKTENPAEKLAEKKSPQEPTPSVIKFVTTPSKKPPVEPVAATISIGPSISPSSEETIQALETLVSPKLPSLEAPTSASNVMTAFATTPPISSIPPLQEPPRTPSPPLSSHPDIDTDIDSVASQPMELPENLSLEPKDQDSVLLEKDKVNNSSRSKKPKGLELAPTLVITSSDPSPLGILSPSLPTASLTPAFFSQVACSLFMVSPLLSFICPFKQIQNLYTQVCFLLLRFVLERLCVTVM
Particulars: protein: recombinant; tags: N-terminal GST; dsDNA, one strand shown. The essentials:
as §1

Another assay concerns the target T10, ETV2 (Homo sapiens, UniProt O00321 1-342).
T10 sequence: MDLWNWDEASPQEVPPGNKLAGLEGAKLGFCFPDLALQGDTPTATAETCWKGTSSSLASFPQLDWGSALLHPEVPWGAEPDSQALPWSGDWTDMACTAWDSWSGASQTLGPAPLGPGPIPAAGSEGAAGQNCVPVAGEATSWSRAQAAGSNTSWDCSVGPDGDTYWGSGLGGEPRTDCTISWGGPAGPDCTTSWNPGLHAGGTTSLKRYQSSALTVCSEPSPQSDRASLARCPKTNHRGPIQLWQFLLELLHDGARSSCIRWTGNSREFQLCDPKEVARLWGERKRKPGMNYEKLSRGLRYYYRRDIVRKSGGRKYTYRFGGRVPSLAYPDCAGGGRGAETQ
Particulars: protein: recombinant; tags: N-terminal GST; dsDNA, one strand shown. The essentials:
as §1

In the next assay the target is T11, ELF3 (Homo sapiens, UniProt P78545 1-371).
T11 sequence: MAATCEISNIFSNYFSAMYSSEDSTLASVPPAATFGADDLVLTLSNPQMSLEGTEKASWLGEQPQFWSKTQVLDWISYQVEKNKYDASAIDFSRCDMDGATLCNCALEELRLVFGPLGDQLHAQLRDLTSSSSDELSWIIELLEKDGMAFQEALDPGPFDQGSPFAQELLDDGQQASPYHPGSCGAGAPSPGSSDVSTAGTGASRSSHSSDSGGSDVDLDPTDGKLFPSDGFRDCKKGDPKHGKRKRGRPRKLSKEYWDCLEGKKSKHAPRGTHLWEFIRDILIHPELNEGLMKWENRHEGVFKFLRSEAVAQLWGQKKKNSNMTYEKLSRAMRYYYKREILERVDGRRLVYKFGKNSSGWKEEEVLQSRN
The conditions noted are these: protein: recombinant; tags: N-terminal GST; dsDNA, one strand shown. The essentials:
as §1

A further assay has as its target ETV1 (Homo sapiens, UniProt P50549 1-477). Particulars: protein: recombinant; tags: N-terminal GST; dsDNA, one strand shown. The essentials: as §1

Sequence of HSF1 (Q00613 whole entry): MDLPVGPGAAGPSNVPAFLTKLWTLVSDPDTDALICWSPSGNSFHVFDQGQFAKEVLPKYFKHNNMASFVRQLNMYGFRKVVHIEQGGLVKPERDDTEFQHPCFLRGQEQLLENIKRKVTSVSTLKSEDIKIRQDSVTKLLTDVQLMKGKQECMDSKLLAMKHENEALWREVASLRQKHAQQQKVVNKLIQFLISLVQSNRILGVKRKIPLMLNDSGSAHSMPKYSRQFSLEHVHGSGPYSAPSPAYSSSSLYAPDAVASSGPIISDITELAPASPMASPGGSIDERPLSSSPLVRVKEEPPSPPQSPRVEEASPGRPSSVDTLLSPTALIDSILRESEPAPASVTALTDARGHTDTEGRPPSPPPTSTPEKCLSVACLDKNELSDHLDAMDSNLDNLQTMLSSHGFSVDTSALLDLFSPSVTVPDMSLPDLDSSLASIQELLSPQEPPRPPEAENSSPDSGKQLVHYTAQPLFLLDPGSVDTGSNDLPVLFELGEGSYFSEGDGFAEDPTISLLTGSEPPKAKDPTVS
Sequence of ETV5 (P41161 whole entry): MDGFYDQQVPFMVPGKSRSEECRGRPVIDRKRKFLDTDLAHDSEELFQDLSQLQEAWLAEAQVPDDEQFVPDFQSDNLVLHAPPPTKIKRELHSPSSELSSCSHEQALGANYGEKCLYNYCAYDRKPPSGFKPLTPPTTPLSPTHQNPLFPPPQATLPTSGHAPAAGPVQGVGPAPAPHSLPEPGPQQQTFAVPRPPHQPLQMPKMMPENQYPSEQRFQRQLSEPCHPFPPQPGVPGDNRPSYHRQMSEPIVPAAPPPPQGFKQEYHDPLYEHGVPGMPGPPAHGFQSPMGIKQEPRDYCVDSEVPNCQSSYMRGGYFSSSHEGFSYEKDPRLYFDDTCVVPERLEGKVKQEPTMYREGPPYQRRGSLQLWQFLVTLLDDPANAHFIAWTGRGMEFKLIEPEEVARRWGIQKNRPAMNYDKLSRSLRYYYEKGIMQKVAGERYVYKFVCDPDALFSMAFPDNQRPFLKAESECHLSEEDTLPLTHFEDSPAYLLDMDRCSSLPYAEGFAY
Sequence of ETV1 (P50549 whole entry): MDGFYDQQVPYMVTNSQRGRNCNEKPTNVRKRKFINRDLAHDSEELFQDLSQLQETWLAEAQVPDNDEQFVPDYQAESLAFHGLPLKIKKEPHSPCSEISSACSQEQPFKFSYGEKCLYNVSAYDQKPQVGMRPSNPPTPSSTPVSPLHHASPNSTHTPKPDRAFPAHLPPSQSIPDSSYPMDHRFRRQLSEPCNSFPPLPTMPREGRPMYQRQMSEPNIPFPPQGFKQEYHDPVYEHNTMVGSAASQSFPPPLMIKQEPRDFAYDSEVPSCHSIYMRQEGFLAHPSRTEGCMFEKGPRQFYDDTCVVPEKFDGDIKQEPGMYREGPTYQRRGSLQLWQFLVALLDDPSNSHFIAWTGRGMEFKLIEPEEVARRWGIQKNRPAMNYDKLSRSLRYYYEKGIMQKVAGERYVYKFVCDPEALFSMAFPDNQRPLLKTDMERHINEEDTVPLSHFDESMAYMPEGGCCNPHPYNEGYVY
Sequence of ELF4 (Q99607 whole entry): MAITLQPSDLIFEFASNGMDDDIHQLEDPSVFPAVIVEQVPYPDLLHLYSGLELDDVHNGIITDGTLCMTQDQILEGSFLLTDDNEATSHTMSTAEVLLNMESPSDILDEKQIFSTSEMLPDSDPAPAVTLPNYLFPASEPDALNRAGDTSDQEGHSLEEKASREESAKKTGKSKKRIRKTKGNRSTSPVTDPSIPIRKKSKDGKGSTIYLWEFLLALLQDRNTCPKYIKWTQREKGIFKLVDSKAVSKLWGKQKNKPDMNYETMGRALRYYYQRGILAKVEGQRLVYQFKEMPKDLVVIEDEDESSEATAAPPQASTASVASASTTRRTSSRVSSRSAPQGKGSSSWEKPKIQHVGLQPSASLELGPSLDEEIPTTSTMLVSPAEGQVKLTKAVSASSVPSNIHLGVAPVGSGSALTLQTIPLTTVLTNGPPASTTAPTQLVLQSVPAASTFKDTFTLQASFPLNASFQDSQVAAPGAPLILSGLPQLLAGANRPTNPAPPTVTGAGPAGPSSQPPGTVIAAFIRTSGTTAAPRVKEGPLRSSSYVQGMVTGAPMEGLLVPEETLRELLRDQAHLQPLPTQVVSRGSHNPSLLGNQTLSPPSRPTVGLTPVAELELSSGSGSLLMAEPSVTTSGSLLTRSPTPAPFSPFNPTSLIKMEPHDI

As for TGTACC, the binding signal is 1.42 fold enrichment (6-mer frequency, TF over GST control) with FLI1; 1.36 fold enrichment (6-mer frequency, TF over GST control) with ELK1; 1.29 fold enrichment (6-mer frequency, TF over GST control) with GABPA; 1.26 fold enrichment (6-mer frequency, TF over GST control) with ERG; 1.34 fold enrichment (6-mer frequency, TF over GST control) with ELF1; 1.35 fold enrichment (6-mer frequency, TF over GST control) with EHF. For the same sequence, the binding signal with SPI1 was 1.33 fold enrichment (6-mer frequency, TF over GST control); in the assay with SPIB it was 1.22 fold enrichment (6-mer frequency, TF over GST control); in the assay with ELK3, 1.28 fold enrichment (6-mer frequency, TF over GST control); in the assay with FEV, 1.38 fold enrichment (6-mer frequency, TF over GST control); with ETV5, 1.4 fold enrichment (6-mer frequency, TF over GST control); with HSF1, 1.03 fold enrichment (6-mer frequency, TF over GST control). In addition, the binding signal with SPIC is 1.39 fold enrichment (6-mer frequency, TF over GST control); in the assay with ELF4 it was 1.26 fold enrichment (6-mer frequency, TF over GST control); with ELK4, 1.39 fold enrichment (6-mer frequency, TF over GST control); with ETV2, 1.35 fold enrichment (6-mer frequency, TF over GST control); in the assay with ELF3, 1.38 fold enrichment (6-mer frequency, TF over GST control); with ETV1, 1.37 fold enrichment (6-mer frequency, TF over GST control).
